Source: PubChem BioAssay (NCI)
This is part of a sample that, as a whole, favours compounds with a hit. Of some 79,000 tested, about 15% had one in any assay. Calls of active or inactive are those of the source. Rule as the data show it: active = growth inhibition above about 70%; inactive = the rest.

Experiments:
[1] = NCI Yeast Anticancer Drug Screen. Data for the rad50 strain (AID 155);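 also: 0% = growth of vehicle-only cultures of the same strain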; conditions: S. cerevisiae rad50 strain growth inhibition; at 50.0 µM; hits give high values
How it was run: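 Vehicle-treated cultures provide the reference for the growth inhibition reported for compound-exposed, repair-deficient yeast.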

[2] = NCI Yeast Anticancer Drug Screen. Data for the mec2-1 strain (AID 157); conditions: S. cerevisiae mec2-1 strain, at 50.0 µM, hits give high values
How it was run: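 Yeast mec2-1 mutant treated with compound. Readout: growth inhibition vs vehicle controls.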

[3] = NCI Yeast Anticancer Drug Screen. Data for the sgs1 mgt1 strain (AID 161);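 also: 0% = growth of cultures given vehicle only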; conditions: S. cerevisiae sgs1 mgt1 strain, at 50.0 µM, hits give high values
How it was run: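 Inhibition of yeast growth, normalised to vehicle-treated controls, is reported for a strain bearing genetic alterations in DNA damage repair.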

[4] = NCI Yeast Anticancer Drug Screen. Data for the cln2 rad14 strain (AID 165);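 also: 0% = growth equal to vehicle treated cultures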; conditions: S. cerevisiae cln2 rad14 strain, at 50.0 µM, hits give high values
How it was run: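 cln2 rad14 yeast strain; compound exposure; growth inhibition read vs vehicle controls.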

[5] = NCI Yeast Anticancer Drug Screen. Data for the bub3 strain (AID 167); conditions: S. cerevisiae bub3 mutant strain, at 50.0 µM, hits give high values
How it was run: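 Mutant yeast screening strain plus compound; vehicle-treated cultures serve as the 0% inhibition reference.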

[6] = NCI Yeast Anticancer Drug Screen. Data for the mlh1 rad18 strain (AID 175); conditions: S. cerevisiae mlh1 rad18 strain growth inhibition; at 50.0 µM; hits give high values
How it was run: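 Yeast w/ defined DNA-repair lesions; compound exposure; growth vs vehicle controls → % inhibition.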

Measured: growth inhibition

Cc1cc(Cl)c(=O)n(-c2ccccc2)n1
inactive: [1] 3.65% | [2] -9.7% | [3] -9.95% | [4] -27.8% | [5] 4.75% | [6] -16.1%

O=[N+]([O-])c1ccc(/C([O-])=C(\C(=S)Nc2ccccc2Cl)[n+]2ccccc2)cc1
inactive: [1] -7.5% | [2] 0.1% | [3] -6.95% | [4] -14.4% | [5] 2.35% | [6] 11.2%

Cc1ccc(C)c(CNC(=O)C2CCCCC2C(=O)O)c1 (centres undefined)
inactive: [1] 9.3% | [2] 33.6% | [3] 37.2% | [4] -0.6% | [5] 34.6% | [6] -3.2%

Cc1ccc(S(=O)(=O)N(C)C)cc1NC1=NCCO1
inactive: [1] -2.55% | [2] 5.75% | [3] 7.85% | [4] -40.4% | [5] -1% | [6] -2.6%

O=C(CCc1ccc(O)c(O)c1)NCCc1cc(O)cc(O)c1
inactive: [1] 23.1% | [2] -23.9% | [3] -26.8% | [4] -4.95% | [5] -42.5% | [6] -52.5%

CCOC(=O)C(=CNc1ccc(F)c(F)c1)C(=O)OCC
inactive: [1] -0.4% | [2] 1.55% | [3] -8.35% | [4] -2.2% | [5] 26.1% | [6] -36%

Clc1ccc(Cl)c(-c2csc(-c3cccnc3)n2)c1
inactive: [1] 4.95% | [2] -11.6% | [3] 12.5% | [4] -34.5% | [5] 7.6% | [6] 17.9%

Nc1ccc(/C=C/c2ccc(N)cc2)cc1
inactive: [1] 9.05% | [2] -0.95% | [3] -1.4% | [4] -1.25% | [5] 8.9% | [6] 5.05%

CC(=O)C(N)=NCc1ccccc1
inactive: [1] 10.2% | [2] 2.7% | [3] -10.7% | [4] 4.6% | [5] 25.8% | [6] 10.8%

O=C1c2ccccc2-c2c1c1ccccc1c(=O)n2Cc1ccccc1
inactive: [1] 6.1% | [2] -14.2% | [3] 2.85% | [4] 8.05% | [5] -16.9% | [6] -63.8%

C=CCCCCCC(O)C(O)C/C=C\C/C=C\CC (centres undefined)
inactive: [1] 18.4% | [2] 4.6% | [3] 22.8% | [4] -1.35% | [5] 15.5% | [6] 27.2%

Clc1ccccc1-c1c2ccccc2cc2c1ccc1ccccc12
inactive: [1] -12.1% | [2] -14.5% | [3] -7.75% | [4] -0.85% | [5] 5.45% | [6] -4.7%

COC1=NS(=O)(=O)C2(O1)c1ccccc1-c1ccccc12
inactive: [1] 15.2% | [2] 17.2% | [3] 11.4% | [4] 13.2% | [5] 25.8% | [6] 12.3%

CCCCCCC(=O)O
inactive: [1] 0.75% | [2] -16.4% | [3] -4.85% | [4] -30.3% | [5] -0.1% | [6] 9.9%

O=CC(=O)c1ccccc1O
inactive: [1] 30.1% | [2] 36.6% | [3] 44.9% | [4] 18.3% | [5] 37%
active: [6] 75.7%

CC(=O)NC1C(O)C(O)C(CO)OC1n1nc(SCc2ccccc2)c(=O)[nH]c1=O (centres undefined)
inactive: [1] 3.9% | [2] 11.9% | [3] -12.9% | [4] -5.65% | [5] -24.4% | [6] -36.5%

O=C(O)c1ccc(SSc2ccc(C(=O)O)cn2)nc1
inactive: [1] 9.9% | [2] 19.1% | [3] -13.3% | [4] -8.5% | [5] 6.7% | [6] 14.9%

COCCCOC(=O)COc1ccccc1
inactive: [1] -11.3% | [2] -45.5% | [3] -8.65% | [4] -12.8% | [5] 11.9% | [6] -13.5%

COc1ccccc1NC1Oc2cc3c(cc2C(c2cc(OC)c(OC)c(OC)c2)C1C)OCO3 (centres undefined)
inactive: [1] -16.4% | [2] -26.1% | [3] -1.25% | [4] -0.85% | [5] -2.8% | [6] -5.35%

CCCc1c(OC(=O)c2ccc([N+](=O)[O-])cc2)cccc1OC(=O)c1ccc([N+](=O)[O-])cc1
inactive: [1] 20.1% | [2] 1.1% | [3] 12.8% | [4] 18.1% | [5] -3.95% | [6] 7.55%

CCOC(=O)Nc1ccc(NC(C)=O)cc1
inactive: [1] 2.45% | [2] 0.65% | [3] 1.3% | [4] -62.7% | [5] -23.8% | [6] -22.6%

O=c1ccc2cc3ccoc3c(OCCOCCOCCOCCOc3c4occc4cc4ccc(=O)oc34)c2o1
inactive: [1] 14.7% | [2] 17.4% | [3] 11.4% | [4] -17.2% | [5] 3.5% | [6] 26.8%

CC1=C/C(=N\O)C(C(O)(C(F)(F)F)C(F)(F)F)C(C)(C)C1 (centres undefined)
inactive: [1] -37.7% | [2] -39% | [3] -17.4% | [4] -12.5% | [5] -7.35% | [6] 2.9%

Cc1cc(NS(=O)(=O)c2ccc(NC(=O)c3ccc(Cl)c4c(Nc5ccc(S(=O)(=O)N=C(N)N)cc5)c5ccccc5nc34)cc2)no1
inactive: [1] 29.9% | [2] 42.1% | [3] 31.6% | [4] 34.5% | [5] 26.4% | [6] 53.5%

CCN(CC)CC(C)=O
inactive: [1] -31% | [2] -58.3% | [3] -82.5% | [4] 14.8% | [5] -11.9% | [6] -6.1%

CCc1ccccc1NC(=O)C(=O)C(C#N)c1ccccc1Cl (centres undefined)
inactive: [1] -7.2% | [2] -30.6% | [3] -17.6% | [4] 3.55% | [5] 6.3% | [6] -9.45%

O=C1OCC2Cc3ccccc3C(c3ccccc3)=C12 (centres undefined)
inactive: [1] -3.85% | [2] -6.3% | [3] -1.3% | [4] -31.5% | [5] 11.3% | [6] -1%

CCC(=O)OCC(OC(=O)CC)C(OC(=O)CC)C(OC(=O)CC)C(COC(=O)CC)OC(=O)CC (centres undefined)
inactive: [1] -0.5% | [2] 6.95% | [3] -16.6% | [4] -31.6% | [5] 1.35% | [6] -3.75%

CN1C/C(=C\c2ccc(N(C)C)cc2)C(=O)/C(=C/c2ccc(N(C)C)cc2)C1
inactive: [1] -17.6% | [2] -8.05% | [3] -2.2% | [4] -1.35% | [5] 4.05% | [6] -9.85%

CC1CCC(C(C)C)=C(C2CCCCC2)C1 (centres undefined)
inactive: [1] -2.15% | [2] 1.65% | [3] -3.65% | [4] -7.05% | [5] -9.8% | [6] 6.65%

CCCCCCCCCCCC(=O)N(CCOC(=O)c1ccccc1)CCc1ccccc1
inactive: [1] 32.6% | [2] 9.45% | [3] 16.6% | [4] 19.2% | [5] -3.2% | [6] 24.5%

CN(/N=C/c1cccs1)c1ccc([N+](=O)[O-])cc1[N+](=O)[O-]
inactive: [1] -24.7% | [2] -25.5% | [3] 7.05% | [4] -9.35% | [5] -12.8% | [6] -10.8%

CCOC(=O)C1=C(C)NC(=O)NC1c1ccc(N(C)C)cc1 (centres undefined)
inactive: [1] 22.8% | [2] -4.05% | [3] 23.2% | [4] 21.6% | [5] 30.6% | [6] 29.1%

O=S(=O)(O)ON=C1c2ccccc2-c2ccccc21
inactive: [1] 0.6% | [2] -10.7% | [3] 10.4% | [4] 10.4% | [5] 6.55% | [6] -13.6%

O=C1c2ccccc2C2(O)Oc3cccc(O)c3C12O (centres undefined)
inactive: [1] 6.45% | [2] 4.55% | [3] -2% | [4] -14.9% | [5] 2.85% | [6] 49.9%

CC1CCCC2(CC[N+](C)(CCC[N+](C)(C)C)CC2)C1 (centres undefined)
inactive: [1] -9.5% | [2] -7.95% | [3] -16.2% | [4] 15.1% | [5] -41% | [6] -1.7%

COc1ccc(OC)c2cc3c(cc12)C(=O)c1ccccc1C3=O
active: [2] 70.2% | [4] 90.7% | [5] 94.6%
inactive: [1] 10.6% | [3] 25.2% | [6] 46.9%

CC(=Nc1ccc(C)cc1)NNc1nc2ccccc2s1
inactive: [1] 15.1% | [2] -7.3% | [3] 13.2% | [4] -37.2% | [5] 17.3% | [6] 25%

O=C(OCCCl)Oc1c(Cl)cc([N+](=O)[O-])cc1[N+](=O)[O-]
active: [1] 99.6% | [2] 99.8% | [3] 99.7% | [4] 99% | [5] 99.2% | [6] 99.5%
